TGFb SMAD3 inh: qHTS for Inhibitors of TGF-b; HepG2 CAGA-GFP TGF-b/SMAD3 reporter, GFP fluorescence, 18 h; TGF-beta stimulated, 500 pg/mL final; Potency, µM (titrated, usually from 46.1 µM), for inactives: at the highest dose activity, negative = inhibition, usual class: inhibitors; actives 1.2% (n = 410,000); AID 588855, 2011; note: % is set by controls: 0 for no effect and ±100 for the full control effect; nearly all actives have a fitted effect of over 65% in size
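Inhibition was scored as loss of TGF-beta-induced (500 pg/mL final, 18 hours, 37 degrees C) GFP in HEPG2 cells carrying a CAGA-GFP reporter, in DMEM with 1% FBS. Well GFP was summed per cell; Activity was normalised to unstimulated and stimulated DMSO wells, then concentration-response fitting.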
ATXN2 expr inh: Primary qHTS for Inhibitors of ATXN expression | HEK-293 ATXN2-luciferase reporter, luminescence, 24 h | Potency, µM (top dose mostly 57 µM), for the others: at the top dose activity change, negative = inhibition, most hits filed as inhibitors | actives 0.72% (n = 360,000) | AID 1745845, 2022; note: % is set by controls: 0 for no effect and ±100 for the full control effect; nearly all actives have a fitted effect of over 55% in size
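qHTS (up to 57 uM final) was run with 24 h compound exposure of reporter cells at 37 °C. Each well was multiplexed: SteadyGlo luminescence measured ATXN2-luciferase expression after a fluorogenic Gly-Phe-AFC viability readout (25 uM final).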
DT40 TDP1 no CPT: qHTS for Inhibitors of human tyrosyl-DNA phosphodiesterase 1 (TDP1): qHTS in cells in absence of CPT; DT40 Tdp1-/- hTDP1 cells, no CPT, ATP luminescence, 48 h; Potency, µM (series often up to 46.2 µM), without a hit: top-dose activity change, negative = growth inhibition, usual class: inhibitors; actives 15% (n = 420,000); note: % is set by controls: 0 for no effect and ±100 for the full control effect; nearly all actives have a fitted effect of over 55% in size
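Growth of hTDP1-complemented DT40 Tdp1-knockout cells is measured by ATP luminescence after at least 48 hr compound exposure at 37 °C, with DMSO substituting for the 20 nM CPT used in the parallel screen.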
S2 tox: Viability Counterscreen for Primary qHTS for Inhibitors of ATXN expression | actives 0.49% (n = 400,000) | AID 651635, 2014 | Potency, µM (series often up to 56.7 µM), hits mostly cytotoxic | S2 cells (HEK-293 line with an ATXN2-luciferase reporter) viability, CellTiter-Fluor protease fluorescence, 24 h; note: nearly all actives have a fitted effect of over 40% in size
HepG2 viability: qHTS for Inhibitors of TGF-b: Cytotox Counterscreen; HepG2 CAGA-GFP viability, ATP luminescence, 18 h; Potency, µM (series often up to 46.1 µM), inactives show top-dose activity change, negative = cytotoxicity, actives largely listed as cytotoxic; actives 0.76% (n = 410,000)
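HepG2 CAGA-GFP cells (1000/well, DMEM with 1% FBS) received compound, then TGF-beta at 500 pg/mL final, and were incubated 18 hours at 37 degrees C. Viability was read by CellTiter-Glo luminescence. Media-only wells were set as complete cell-killing and DMSO as no toxicity.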
DT40 TDP1 CPT: qHTS for Inhibitors of human tyrosyl-DNA phosphodiesterase 1 (TDP1): qHTS in cells in presence of CPT. chicken DT40 Tdp1-/-;hTDP1 cells + 20 nM CPT, ATP luminescence, 48 h. actives 12% (n = 420,000). Potency, µM (doses to about 46.2 µM), inactives show top-dose activity change, negative = growth inhibition, usual class: inhibitors; note: % is set by controls: 0 for no effect and ±100 for the full control effect; nearly all actives have a fitted effect of over 55% in size
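Cell growth measured by CellTiter-Glo luminescence after a minimum 48 h, 37 C compound exposure with 20 nM CPT in Tdp1-knockout DT40 cells stably expressing hTDP1, seeded 400/well; qHTS titration format.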
The depositor's hits bear a star; i = inactive; ? = inconclusive; · = not tested or not shown; ! = not confirmed by another sample. This is a sample that favours compounds with a hit; in the whole collection about 17% have one here. Calls come from the whole dose curve; as a rule, active = well fitted curve in the direction sought with a large enough effect; inconclusive = small, poorly fitted or top-dose-only effect, or another doubt; inactive = no such curve, though single readings can be large; an effect the other way counts as inactive or inconclusive. Potency is the fitted concentration of half-maximal effect.

SMILES	TGFb SMAD3 inh	ATXN2 expr inh	DT40 TDP1 no CPT	S2 tox	HepG2 viability	DT40 TDP1 CPT
Cc1cccc(-c2nc3scc(CCNC(=O)c4ccccc4Cl)n3n2)c1	3.9%	-14.3%	20.6µM*	i	-10.1%	?
O=C(Oc1ccc2c(c1)OCC2=O)c1ccc(Cl)cc1	6.2%	7.7%	-9.8%	i	-0.6%	-2.2%
O=C(Cn1ccn(-c2ccc(F)c(F)c2)c(=O)c1=O)NCCc1ccccc1	-0.3%	2.9%	?	i	-33.0%	?
CC(C)c1cc(C(N)=O)c(NC(=O)c2cccc(COc3ccc(Cl)cc3)c2)s1	?	?	?	i	-7.5%	25.9µM*
CCOC(=O)Cc1csc(N/C(=N/S(=O)(=O)c2ccc(Cl)cc2)c2ccccc2)n1	-3.1%	-10.4%	29.1µM*	i	-9.4%	?
COc1ccccc1NC(=O)C1=C(C)Nc2nnnn2C1c1cccc(C)c1 (stereo not given)	13.9%	-29.8%	?	i	-13.4%	?
CCC1(c2ccc(F)cc2)NC(=O)N(CC(=O)NC2CC2)C1=O (stereo not given)	?	0.7%	10.2%	i	-13.3%	13.9%
Cc1ccc(-n2sc3cc(F)ccc3c2=O)c(C)c1	?	?	2.31µM*	22.4µM*	11.2µM*	2.91µM*
NC(=S)N/N=C/c1c(O)ccc2ccccc12	?	·	?	?	-48.7%	11.6µM*
COc1ccc(C2=CC(=O)CC(c3ccc(OC)cc3)C2)cc1 (stereo not given)	-5.4%	46.7%	?	i	-18.8%	7.6%
CN(C)c1ccc(/C=N/N=C2/NC(=O)/C(=C/c3ccc([N+](=O)[O-])cc3)S2)cc1	-9.9%	18.5%	16.4µM*	i	-21.8%	?
O=C1c2ccccc2C(=O)c2c(Nc3ccc(CCO)cc3)ccc(O)c21	-25.0%	·	16.4µM*	i	-32.4%	?
CCCN1CCN(CCCNC(=O)CCN2C(=O)COc3ccccc32)CC1	9.9%	7.8%	9.0%	i	14.7%	6.9%
CCc1nc(SCC(=O)Nc2ccc(N(C)C)cc2)n[nH]1	-9.5%	25.5%	4.61µM*	i	0.0%	4.61µM*
O=[N+]([O-])c1cccc(-c2nc(-c3ccccc3)c(-c3cccs3)[nH]2)c1	-14.8%	-17.8%	?	i	-22.7%	-24.8%
CN1C(=S)N(c2cccnc2)C(=O)/C1=C\c1ccc(N(C)C)cc1	?	?	?	·	-79.5%	?
O=C(OCCN1C(=O)c2ccccc2C1=O)c1cc(S(=O)(=O)N2CCOCC2)ccc1Cl	26.3%	3.7%	3.1%	i	-1.6%	8.9%
CN(C)C(CNC(=O)CCNC(=O)c1ccc(Cl)cc1)c1ccco1 (stereo not given)	-19.1%	-1.8%	-6.8%	i	-2.1%	-18.3%
O=C(O)C1C2C=CC(O2)C1C(=O)NC1CCCc2ccccc21 (stereo not given)	-6.6%	0.1%	-19.4%	i	2.9%	-4.4%
COc1cccc(N2CCN(C(=O)CN3C(=O)NC4(CCCC4)C3=O)CC2)c1	1.9%	5.1%	-20.0%	?	23.7%	-11.0%
Cc1nc(C)c(C(=O)OCC(=O)Nc2ccccc2)s1	20.6%	·	-2.9%	·	-14.1%	5.8%
Nc1ccc(/C=C/C(=O)c2ccco2)cc1	-1.3%	16.3%	?	i	-15.0%	-18.7%
CC1CN(C(=O)N2CCC(C(=O)NCCCc3ccccc3)CC2)c2ccccc2O1 (stereo not given)	-27.1%	·	?	·	-12.4%	20.6µM*
Cc1cccc(N2CCN(C(=O)CN3C(=O)NC4(CCCCCC4)C3=O)CC2)c1C	1.2%	1.2%	20.6µM*	i	5.7%	?
COc1ccccc1CN1COc2ccc3c(oc(=O)c4ccccc43)c2C1	4.0%	-19.7%	23.1µM*	i	-24.0%	?
SMILES	TGFb SMAD3 inh	ATXN2 expr inh	DT40 TDP1 no CPT	S2 tox	HepG2 viability	DT40 TDP1 CPT
COc1ccc(CN2C(=O)C(CC(=O)NC3CCCC3)CC(C(=O)N(C)C)=C2C)cc1 (stereo not given)	-1.0%	-2.2%	-10.3%	i	0.2%	3.7%
Cc1nc2ccc(Cc3ccc4nc(C)[nH]c4c3)cc2[nH]1	0.0%	12.8%	?	i	5.8%	25.9µM*
O=C(N/N=C/c1cccc(O)c1)c1cc(-c2ccccc2)nc2ccccc12	-9.6%	20.2%	?	i	-22.3%	2.31µM*
O=C(Nc1ccccc1C(=O)N1CCCC1)c1ccccc1	?	-6.9%	6.1%	i	-0.9%	-8.4%
C=CCc1cccc(/C=N/NC(=O)CCCNc2ccc(C)cc2)c1O	?	?	20.6µM*	i	-90.6%	-87.7%
CS(=O)(=O)c1ccccc1-c1nnc(NC(=O)C2=COCCO2)o1	7.6%	0.3%	0.5%	i	12.8%	-6.7%
CCc1ccc(C(=O)NNC(=O)c2cccc(N3C(=O)CCC3=O)c2)cc1	-7.5%	-15.1%	7.4%	i	-5.6%	9.8%
COc1ccc(C2Nc3ccccc3C(=O)N2Cc2ccccc2)cc1COc1ccc([N+](=O)[O-])c(C)c1 (stereo not given)	-0.5%	·	-16.2%	·	-16.9%	-14.1%
COc1ccc(C(=O)N(CC2CCCO2)C(C(=O)NC2CCCC2)c2ccc(Cl)cc2)cc1OC (stereo not given)	-3.0%	-7.3%	18.4µM*	i	-4.7%	?
COc1ccccc1N(CC(=O)N/N=C/c1c(O)ccc2ccccc12)S(C)(=O)=O	-20.0%	8.91µM*	5.8µM*	i	-0.8%	5.17µM*
N#Cc1c(NC(=O)c2ccccc2)sc2c1CCC2	0.2%	24.9%	16.4µM*	i	-22.4%	18.4µM*
CC1(C(=O)Nc2ccc(Cl)c(Cl)c2)CCN1C(=O)CC(c1ccccc1)c1ccccc1 (stereo not given)	?	?	23.1µM*	?	-31.5%	18.4µM*
CC1=CC(C)(C)N(C(=O)c2ccccc2)c2ccc(C)cc21	-21.0%	·	23.1µM*	i	-16.6%	14.6µM*
Cc1cccc(Nc2nnc(-c3ccc(N4CCOCC4)c([N+](=O)[O-])c3)c3ccccc23)c1	-16.3%	?	18.4µM*	?	-1.6%	?
CCC(C)[C@H]1CNC(=S)N1CCc1cccc2ccccc12 (stereo not given in full)	?	?	-27.3%	?	-26.7%	?
Cc1ccc2[nH]c(=O)c(CN(Cc3ccc4c(c3)OCO4)Cc3nnnn3C3CCCC3)cc2c1	-28.4%	-7.3%	?	i	-12.5%	?

Screening results (PubChem BioAssay)
